Common to all, as to type: functional
Assay [1] concerns the target Solute carrier family 2, facilitated glucose transporter member 1 (Homo sapiens) (UniProt P11166). Description: ST_JUDE_LEISH: Cytotoxicity at 2uM final concentration against transgenic Leishmania Mexicana promastigotes LmGLUT1 that are glucose transport deficient and complemented with the human glucose transporter GLUT1. Activity is measured by DNA content using SYBR green in vitro.

The target of assay [2] is Hexose transporter 1 (Plasmodium falciparum) (UniProt O97467). Description: ST_JUDE_LEISH: Cytotoxicity at 2uM final concentration against transgenic Leishmania Mexicana promastigotes LmPfHT that are glucose transport deficient and complemented with the Plasmodium falciparum hexose transporter. Activity is measured by DNA content using SYBR green in vitro.
Assay [3] has as its target Glucose transporter (Leishmania mexicana) (UniProt O61059). As to the kind of experiment: ST_JUDE_LEISH: Cytotoxicity at 2uM final concentration against transgenic Leishmania Mexicana promastigotes LmGT2 that are glucose transport deficient and complemented with the L. Mexicana glucose transporter 2. Activity is measured by DNA content using SYBR green in vitro.

Solute carrier family 2, facilitated glucose transporter member 1 (Homo sapiens), sequence (P11166 whole entry): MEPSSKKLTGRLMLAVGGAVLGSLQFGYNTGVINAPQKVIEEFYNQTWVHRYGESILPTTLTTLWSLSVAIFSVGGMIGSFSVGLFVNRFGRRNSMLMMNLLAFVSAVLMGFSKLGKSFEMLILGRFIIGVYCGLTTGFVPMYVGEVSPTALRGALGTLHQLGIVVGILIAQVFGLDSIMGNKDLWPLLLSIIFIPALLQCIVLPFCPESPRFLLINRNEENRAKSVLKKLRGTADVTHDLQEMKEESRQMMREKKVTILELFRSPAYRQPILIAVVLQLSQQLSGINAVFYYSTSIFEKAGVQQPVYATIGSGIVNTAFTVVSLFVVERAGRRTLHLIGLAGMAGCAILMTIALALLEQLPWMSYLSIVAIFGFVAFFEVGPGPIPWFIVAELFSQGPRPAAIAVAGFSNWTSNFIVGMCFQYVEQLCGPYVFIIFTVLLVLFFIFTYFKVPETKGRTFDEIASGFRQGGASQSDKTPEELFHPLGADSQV

Usually inhibition stands for the drop in the measured response relative to a control, in per cent. Take `Cc1ccc2nc(Cl)c3cc(C(=O)NCCCN4CCCC4)sc3c2c1`: the inhibition came out at 8.7% in assay [1], 10.2% in assay [2] and 9.6% in assay [3].

For `CN1CCN(Cc2cccc(-c3cc4nccc(Nc5ccc(Oc6ccccc6)cc5)c4cc3Cl)c2)CC1`, the inhibition in assay [1] was -1.94%; in assay [2] it was 0.9%; in assay [3], 1.01%.

As to `CCCCCC(NCCCC)c1ccc(OCCOc2ccc(C(CCCCC)NCCCC)cc2)cc1` (stereo unspecified), the inhibition was determined as 60.3% in assay [1], 86% in assay [2] and 85.3% in assay [3].

On to `COc1ccc(Nc2ncc3c(-c4cccc(NC(=O)Cc5ccc(O)cc5)c4)c[nH]c3n2)cc1OC`, for which the inhibition in assay [1] was found to be 9.41%; in assay [2], 5.77%; in assay [3], 8.19%.

Take `C=CC(C)C1OC(=O)c2cc(OC)cc(OC)c21` (stereo unspecified): the results for the inhibition in assay [1], in assay [2] and in assay [3] were 92.2%, 89% and 86.8%, respectively.

Regarding `COc1cccc(-c2cc3nc4c(c(NCCCn5ccnc5)n3n2)CCCC4)c1`, the inhibition is 2.73% in assay [1], 5.03% in assay [2] and 2.77% in assay [3].

Turning to `COc1ccc(-c2cccc(NC(=O)c3cccc(Cl)c3)c2)cc1CN1CCCN(C)CC1`, the inhibition came out at 11.4% in assay [1], 12% in assay [2] and 11.7% in assay [3].

Take `Cc1ccc2ncc(Cl)c(CCN3CCC(NCc4ccc5c(n4)NC(=O)CS5)CC3)c2n1`: the inhibition in assay [1] was 3.75%; in assay [2] it was 4.54%; in assay [3], 2.85%.

Turning to `N=C1NC(=N)N(OCCCCCCON2C(=N)NC(=N)NC2C=Cc2ccccc2)C(C=Cc2ccccc2)N1` (stereo unspecified), the inhibition was 1.73% in assay [1], 2.16% in assay [2] and 10.7% in assay [3].

Consider `O=C(Nc1ccnc(N2CC3CC2CN3Cc2cccc(O)c2)c1)c1ccc(F)cc1` (stereo unspecified), for which the inhibition in assay [1] is 0.07%; in assay [2], -1.27%; in assay [3], 1.75%.

Consider `CC(O)C1CCCCN1C(=O)c1cccc(-c2cccc(-c3nc4cc(C(F)(F)F)ccc4[nH]3)c2)c1` (stereo unspecified), for which the inhibition in assay [1] is -0.23%; in assay [2] it was 1.12%; in assay [3], -0.12%.

As to `O=C(Nc1ccc(-c2nc3ccccc3[nH]2)cc1)c1ccc(N2CCOCC2)c([N+](=O)[O-])c1`, the values for the inhibition in assay [1], in assay [2] and in assay [3] were -0.45%, -0.76% and -0.91%, respectively.

These data come from ChEMBL document CHEMBL3433997, “St. Jude Leishmania screening dataset” (2016).
